# From PubChem BioAssay (NCATS)
# Results filed as inconclusive are left out. A call without a number means that no potency is given here. Calls of active or inactive are those of the source. Unless noted, calls come from the whole dose curve; as a rule, active = well fitted curve in the direction sought with a large enough effect; inconclusive = small, poorly fitted or top-dose-only effect, or another doubt; inactive = no such curve, though single readings can be large; an effect the other way counts as inactive or inconclusive.
# Columns and labels:
# [1] = qHTS Assay for Identifying Gametocytocidal Compounds (AID 743244);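 note: actives lower the fluorescent signal which means gametocytes are killed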; details: P. falciparum 3D7 stage III-V gametocytes, alamarBlue, 72 h; max response: stronger effect = lower value
# How it was run: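 Using 20,000 stage III–V 3D7 gametocytes per well, compounds were incubated 72 h under 37 °C/5% CO2. Viability was then assessed by 24 h alamarBlue reduction, measured fluorometrically at 525/598 nm.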
# [2] = P-glycoprotein substrates identified in KB-8-5-11 adenocarcinoma cell line, qHTS therapeutic library screen (AID 1346987); note: potency is the fitted concentration of half-maximal effect; nearly all actives have a fitted effect of over 65% in size
# How it was run: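 Compounds are pinned in dose-response onto KB-8-5-11 cells (500 cells/well, colchicine-free medium) and left 72 h at 37 degree C. CellTiter-Glo luminescence then yields AC50 values.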
# [3] = Primary qHTS for inhibitors of SARS-S pseudo-typed particle cell entry (AID 1479145; calls by dose curve; note: nearly all actives have a fitted effect of over 45% in size)
# [4] = Primary qHTS for Huh7 cytotoxicity: counterscreen for inhibitors of MERS-S pseudotyped particle cell entry (AID 1479147; calls by dose curve); details: outcome: dose series up to 57.1 µM unless noted
# [5] = Primary qHTS for inhibitors of MERS-S pseudo-typed particle cell entry (AID 1479149; calls by dose curve; note: nearly all actives have a fitted effect of over 60% in size)
# [6] = Primary qHTS for Vero E6 cytotoxicity: counterscreen for inhibitors of SARS-S pseudo-typed particle cell entry (AID 1479150; calls by dose curve); details: outcome: dose series up to 57.1 µM unless noted
# [7] = Cytotoxicity counterscreen for inhibitors of SARS-CoV-2 cell entry (AID 1645845; calls by dose curve; note: nearly all actives have a fitted effect of over 50% in size)
# How it was run: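 Counterscreen run in the same HEK293-ACE2 line as the pseudotyped-particle entry assay, without particles. Viability after 48 h at 37 C was read as ATP luminescence, scaled between cell-containing and cell-free wells.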
# [8] = Primary qHTS to identify inhibitors of SARS-CoV-2 cell entry (AID 1645846; calls by dose curve; note: nearly all actives have a fitted effect of over 45% in size); details: activity change, negative = inhibition: at 57.1 µM (top of the series) unless noted
# How it was run: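 HEK293 cells stably expressing human ACE2, pre-treated 1 h with compound, then infected with MLV particles pseudotyped with Wuhan-Hu-1 spike (C-terminal 19-aa truncation). Luciferase luminescence after 48 h at 37 °C, normalised to spike PP and bald PP.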
# [9] = target: Glutathione peroxidase 1 (Homo sapiens) (UniProt P07203); assay: Primary qHTS Assay for Inhibitors of Recombinant Selenoprotein Glutathione Peroxidase 1 (GPX1) (AID 1845191); note: nearly all actives have a fitted effect of over 65% in size
# Glutathione peroxidase 1 (Homo sapiens), sequence (P07203 whole entry, looked up): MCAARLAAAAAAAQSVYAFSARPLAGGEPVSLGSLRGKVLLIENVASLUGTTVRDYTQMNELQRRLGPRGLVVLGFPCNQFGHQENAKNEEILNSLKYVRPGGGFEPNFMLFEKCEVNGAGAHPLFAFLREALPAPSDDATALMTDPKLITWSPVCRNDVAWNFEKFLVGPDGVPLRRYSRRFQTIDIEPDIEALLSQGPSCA
# How it was run: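 GR-coupled readout: NADPH consumption tracked by fluorescence, ex 340/em 450 nm, at t=0 and after 15 min at RT. Final mix 10 nM GPX1, 1 mM GSH, 0.5 mM CHP, 0.5 mM NADPH, 100 nM GR, 0.01% BSA, following 30 min enzyme–compound preincubation.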
# [10] = target: Phospholipid hydroperoxide glutathione peroxidase GPX4 (Homo sapiens) (UniProt P36969); assay: Primary qHTS Assay for Inhibitors of Recombinant Selenoprotein Glutathione Peroxidase 4 (GPX4) (AID 1845192); note: nearly all actives have a fitted effect of over 65% in size
# Phospholipid hydroperoxide glutathione peroxidase GPX4 (Homo sapiens), sequence (P36969 whole entry, looked up): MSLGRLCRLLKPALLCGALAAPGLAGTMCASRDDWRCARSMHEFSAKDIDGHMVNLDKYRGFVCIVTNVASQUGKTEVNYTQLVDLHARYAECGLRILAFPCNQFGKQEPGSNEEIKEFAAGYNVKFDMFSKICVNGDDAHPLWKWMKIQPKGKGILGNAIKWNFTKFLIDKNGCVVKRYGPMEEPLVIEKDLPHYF
# How it was run: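 Steps: GPX4 plus compound, 30 min RT; add GR/GSH/NADPH master mix; start with cumene hydroperoxide; read 340/450 nm fluorescence at 0 and 15 min. Finals were 200 nM GPX4, 1 mM GSH, 0.5 mM CHP, 0.5 mM NADPH, 100 nM GR.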
# [11] = target: Furin (Homo sapiens) (UniProt P09958); assay: Furin counterscreen qHTS for Zika virus inhibitors (AID 1347149);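 note: purified recombinant full-length human furin enzyme at 5 nM; fluorescence gain from furin cutting a BOC-RVRR-AMC peptide substrate over 15 min; top concentration of the series differs between compounds; nearly all actives have a fitted effect of over 70% in size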
# Furin (Homo sapiens), sequence (P09958 whole entry, looked up): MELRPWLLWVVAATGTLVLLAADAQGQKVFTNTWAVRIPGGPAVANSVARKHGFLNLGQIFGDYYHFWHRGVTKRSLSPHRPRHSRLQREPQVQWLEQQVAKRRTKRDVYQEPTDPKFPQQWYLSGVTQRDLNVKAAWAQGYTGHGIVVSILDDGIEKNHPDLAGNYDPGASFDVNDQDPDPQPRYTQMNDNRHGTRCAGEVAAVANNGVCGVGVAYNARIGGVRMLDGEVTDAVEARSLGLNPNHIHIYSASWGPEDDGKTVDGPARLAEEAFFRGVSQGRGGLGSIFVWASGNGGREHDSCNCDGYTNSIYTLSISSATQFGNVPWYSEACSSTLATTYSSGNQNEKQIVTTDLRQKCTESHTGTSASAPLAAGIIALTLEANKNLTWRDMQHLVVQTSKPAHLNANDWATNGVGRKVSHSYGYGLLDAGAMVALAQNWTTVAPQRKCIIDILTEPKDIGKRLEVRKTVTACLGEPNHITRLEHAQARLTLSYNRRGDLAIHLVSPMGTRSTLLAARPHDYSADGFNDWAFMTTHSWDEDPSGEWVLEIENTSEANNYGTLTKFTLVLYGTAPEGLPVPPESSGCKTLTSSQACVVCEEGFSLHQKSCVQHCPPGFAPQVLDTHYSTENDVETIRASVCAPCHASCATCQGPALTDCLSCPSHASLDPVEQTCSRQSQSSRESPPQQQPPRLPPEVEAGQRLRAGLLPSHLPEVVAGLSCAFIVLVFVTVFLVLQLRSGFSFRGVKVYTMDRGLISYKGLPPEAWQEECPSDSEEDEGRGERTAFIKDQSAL
# How it was run: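 Counterscreen measures cleavage of 2 microM BOC-RVRR-AMC, below its ~15 microM Km, by 5 nM full-length human furin at pH 7.0 after a 15-min compound preincubation. Inhibition derives from the 15-min fluorescence increase at 37C.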
# [12] = tested on: Zika virus NS2B-NS3 protease (unlinked); assay: Optimization of GU AMC qHTS for Zika virus inhibitors: Unlinked NS2B-NS3 protease assay (AID 1347151); note: nearly all actives have a fitted effect of over 80% in size
# How it was run: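 Noncovalent NS2B hydrophilic domain–NS3 protease complex (25 nM final) in 10 mM Tris-HCl pH 8.0, 0.01% Tween 20; AMC substrate, room temperature 15 min (~20% conversion); fluorescence change normalized, 4-parameter Hill fit.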
# [13] = tested on: Zika virus NS2B-NS3 protease (linked construct); assay: Confirmatory screen NINDS AMC qHTS for Zika virus inhibitors (AID 1347152);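 note: AMC fluorescence gain from cleaved Bz-Nle-KRR-AMC substrate over 15 min; top concentration of the series differs between compounds; nearly all actives have a fitted effect of over 70% in size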
# How it was run: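 Linked NS2B-NS3 protease, 1 nM, in 10 mM Tris-HCl pH 8.0, 0.01% Tween 20; compounds preincubated 15 min at room temperature. Nle-KRR-AMC 10 microM (Km 18.3 µM); 15-min fluorescence change (340/450 nm) fitted to 4-parameter Hill.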
# [14] = tested on: Zika virus NS2B-NS3 protease (unlinked complex); assay: Confirmatory screen GU AMC qHTS for Zika virus inhibitors (AID 1347153); note: nearly all actives have a fitted effect of over 70% in size
# How it was run: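 Unlinked NS2B-NS3 complex (25 nM) in 10 mM Tris-HCl pH 8.0, 0.01% Tween 20 preincubated 15 min with compound, then 10 microM Bz-Nle-KRR-AMC (Km 18.3 µM). Fluorescence change over 15 min, normalized, Hill-fitted.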
# [15] = Confirmatory screen NINDS Rhodamine qHTS for Zika virus inhibitors (AID 1347161);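 note: purified Zika NS2B-NS3 protease with linked NS2B cofactor domain and Rhodamine110 peptide substrate; nearly all actives have a fitted effect of over 60% in size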
# How it was run: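 Kinetic fluorescence (Ex 480 nm, Em 540 nm) over 15 min with 1.5 microM Rhodamine110 peptide and 25 nM linked protease.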
# [16] = Vero cells viability qHTS for Zika virus inhibitors (AID 1347167)
# How it was run: (§1)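 qHTS titration; 24-48 h compound exposure, 37 degrees C/5% CO2; DMEM, 4% FBS; CellTiter Glo ATP luminescence.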
# [17] = HepG2 cells viability qHTS for Zika virus inhibitors (AID 1347168)
# How it was run: as §1
# [18] = tested on: astro; assay: Drug repurposing screens with cells derived from glioblastoma tumor samples (AID 1345199); details: viability, ATP luminescence, 48 h; series mostly up to 45.9 µM; note: nearly all actives have a fitted effect of over 40% in size
# How it was run: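 Primary testing used CD133+ neurospheres from four GBM patients, seven concentrations, 48 h exposure and ATP-based viability; confirmation added three slower-growing patient lines.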
Compound,max response [1],Potency [2],Potency [3],outcome [4],Potency [5],outcome [6],Potency [7],"activity change, negative = inhibition [8]",Potency [9],Potency [10],Potency [11],outcome [12],Potency [13],Potency [14],Potency [15],Potency [16],Potency [17],Potency [18]
C[C@]12CC[C@H]3[C@@H](CCC4=CC(=O)CC[C@@]43C)[C@@H]1CC[C@@H]2OC(=O)CCc1ccccc1,3.81% (inactive),10 µM (active),inactive,inactive,inactive,inactive,inactive,-18.9%,inactive,inactive,–,–,–,–,–,–,–,–
C[C@@H]1[C@@H]2Cc3ccc(O)cc3[C@@]1(C)CCN2CCc1ccccc1,–,12.6 µM (active),–,–,–,–,–,–,–,–,inactive,inactive,inactive,inactive,inactive,inactive,inactive,inactive
